The nature of assay [1]: qHTS assay to identify small molecule antagonists of the peroxisome proliferator-activated receptor delta (PPARd) signaling pathway - cell viability counter screen (AID 743213). Also: nearly all actives have a fitted effect of over 50% in size. Also: potency is read from the fitted curve at half-maximal effect. An outline of the steps:
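CellTiter-Glo was added to PPARd-bla HEK293H wells following 17 h compound treatment in the presence of 300 nM L165041. Luminescence was recorded after 30 min at room temperature.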
On the technique in general: Quantitative high-throughput screening tests each substance at several concentrations.

Assay [2] in a line: qHTS assay to identify small molecule agonists of the vitamin D receptor (VDR) signaling pathway - cell viability counter screen (AID 743224). Also: nearly all actives have a fitted effect of over 50% in size. Also: potency is read from the fitted curve at half-maximal effect. The procedure, abridged:
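CellTiter-Glo viability readout on VDR-bla cells, measured after 16 h of compound treatment at 37C in the same wells.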

A short description of assay [3]: qHTS assay to identify small molecule antagonists of the vitamin D receptor (VDR) signaling pathway - cell viability counter screen (AID 743225). Also: % is scaled to controls: 0 for no effect and ±100 for the full control effect; nearly all actives have a fitted effect of over 50% in size. The procedure, abridged: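 Parallel cytotoxicity test: VDR-UAS-bla HEK 293T, 3 nM (final) 1-alpha,25-dihydroxyvitamin D3 with test compound, 16 h, 37C. Endpoint is CellTiter-Glo luminescence in the same wells.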
Assay [4] can be described thus: qHTS assay to identify small molecule agonists of the NFkB signaling pathway - cell viability counter screen (AID 1159515; calls by dose curve; also: nearly all actives have a fitted effect of over 55% in size; also: potency is read from the fitted curve at half-maximal effect). The procedure, abridged:
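Tox21 library compounds were tested for cytotoxicity against NFkB-bla ME-180 cells during a 5 hr exposure at 37 C. CellTiter-Glo luminescence served as the viability read-out.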

Assay [5] can be described thus: qHTS assay to identify small molecule agonists of the endoplasmic reticulum stress response signaling pathway - cell viability counter screen (AID 1159517; calls by dose curve; also: nearly all actives have a fitted effect of over 50% in size; also: potency is read from the fitted curve at half-maximal effect). An outline of the steps: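 In parallel with the ESRE reporter read, cytotoxicity was scored by CellTiter-Glo luminescence (30 min, room temperature) on HeLa ESRE-bla cells dosed for 5 hr.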
Assay [6] has as its target Nuclear receptor ROR-gamma (Homo sapiens) (UniProt P51449). Nature of the assay: qHTS assay to identify small molecule antagonists of the retinoid-related orphan receptor gamma (ROR-gamma) signaling pathway (AID 1159521; also: nearly all actives have a fitted effect of over 50% in size; also: potency is read from the fitted curve at half-maximal effect). An outline of the steps: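 Decreased RORE-driven luciferase luminescence indicates antagonism. Tet-on RORγ CHO cells received compound, then 1 uM final doxycycline 2 h later; signal read after 16 h incubation.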

Assay [7] can be described thus: qHTS assay to identify small molecule agonists of the AP-1 signaling pathway - cell viability counter screen (AID 1159525; calls by dose curve; also: nearly all actives have a fitted effect of over 55% in size; also: potency is read from the fitted curve at half-maximal effect). The procedure, abridged: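 Same-well cytotoxicity counter screen of the Tox21 10K library in ME-180 cells. The readout is ATP-dependent luminescence after 5 h compound treatment. Data are normalised to DMSO and tetra n-octyl ammonium bromide controls.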

The target of assay [8] is Peroxisome proliferator-activated receptor delta (Homo sapiens) (UniProt Q03181). Nature of the assay: qHTS assay to identify small molecule antagonists of the peroxisome proliferator-activated receptor delta (PPARd) signaling pathway (AID 743215; active = well fitted inhibition curve with a large enough effect in the signal ratio in the repeat runs, not every such curve was filed as active; the % refers to the signal ratio;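 also: cells stimulated with agonist L165041 at 300 nM final during compound exposure; series mostly up to about 62 µM; % is scaled to controls: 0 for no effect and ±100 for the full control effect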). The procedure, abridged: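 Here, a reporter line (HEK293H, beta-lactamase under a UAS) measures PPARd signaling. Compounds are tested against agonist L165041 at 300 nM final concentration over 17 h at 37 C, with fluorescence read after substrate.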
Sequence of Peroxisome proliferator-activated receptor delta (Homo sapiens) (Q03181 whole entry, looked up): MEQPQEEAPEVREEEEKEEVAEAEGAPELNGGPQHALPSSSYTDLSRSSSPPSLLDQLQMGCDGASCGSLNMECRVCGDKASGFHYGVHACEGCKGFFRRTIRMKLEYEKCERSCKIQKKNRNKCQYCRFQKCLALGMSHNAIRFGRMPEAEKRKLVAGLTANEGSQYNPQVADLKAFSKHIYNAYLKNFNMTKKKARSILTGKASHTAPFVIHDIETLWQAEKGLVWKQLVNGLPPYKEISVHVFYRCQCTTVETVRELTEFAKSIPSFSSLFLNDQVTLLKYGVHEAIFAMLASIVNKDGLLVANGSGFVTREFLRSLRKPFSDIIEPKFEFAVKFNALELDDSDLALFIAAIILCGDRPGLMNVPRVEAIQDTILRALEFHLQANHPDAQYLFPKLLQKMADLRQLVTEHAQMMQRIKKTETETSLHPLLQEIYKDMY

Assay [9] has as its target Bile acid receptor (Homo sapiens) (UniProt Q96RI1). Nature of the assay: qHTS assay to identify small molecule antagonists of the farnesoid-X-receptor (FXR) signaling pathway (AID 743217; active = well fitted inhibition curve with a large enough effect in the signal ratio in the repeat runs, not every such curve was filed as active; the % refers to the signal ratio; also: % is scaled to controls: 0 for no effect and ±100 for the full control effect). An outline of the steps: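 Test compounds are pin-transferred onto FXR-bla HEK 293T cells, then chenodeoxycholic acid is added at 50 uM final. After 16 h at 37 °C, LiveBLAzer B/G substrate is applied for 2 h at room temperature and fluorescence read.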

The nature of assay [10]: qHTS assay to identify small molecule antagonists of the farnesoid-X-receptor (FXR) signaling pathway - cell viability counter screen (AID 743221; active = well fitted cell-killing curve with a large enough effect in the repeat runs, not every such curve was filed as active; also: nearly all actives have a fitted effect of over 50% in size; also: potency is read from the fitted curve at half-maximal effect). The procedure, abridged: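 After a 5 h settling period, FXR-bla HEK 293T cells receive compound and chenodeoxycholic acid (50 uM final) and incubate 16 h at 37 C; CellTiter-Glo luminescence, read after 30 min at room temperature, reports cell viability.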

Assay [11] has as its target Vitamin D3 receptor (Homo sapiens) (UniProt P11473). Nature of the assay: qHTS assay to identify small molecule agonists of the vitamin D receptor (VDR) signaling pathway (AID 743222; calls by dose curve; also: potency is read from the fitted curve at half-maximal effect). An outline of the steps:
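Tox21 cell reporter format: VDR-bla line, 16 h compound exposure in 5% CO2 at 37C, then fluorescence intensity after 2 h with LiveBLAzer B/G FRET substrate.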

Assay [12] concerns the target Peroxisome proliferator-activated receptor delta (Homo sapiens) (UniProt Q03181). Nature of the assay: qHTS assay to identify small molecule agonists of the peroxisome proliferator-activated receptor delta (PPARd) signaling pathway (AID 743212; calls by dose curve; also: % is scaled to controls: 0 for no effect and ±100 for the full control effect). The procedure, abridged:
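Tox21 library screened in GeneBLAzer PPARd UAS-bla HEK293H cells. After compound treatment at 37 C, a FRET-based beta-lactamase substrate was applied for 2 h and fluorescence recorded.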

A short description of assay [13]: qHTS assay to identify small molecule antagonists of the retinoid-related orphan receptor gamma (ROR-gamma) signaling pathway - cell viability counter screen (AID 1159520). Also: nearly all actives have a fitted effect of over 50% in size. Also: potency is read from the fitted curve at half-maximal effect. The procedure, abridged: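 Tet-on ROR gamma CHO cells were given compounds for 2 hr, then doxycycline hyclate at 1 uM final, and incubated 16 hr at 37 C. Viability was measured as ATP content by CellTiter-Glo luminescence.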

The target in assay [14] is Retinoic acid receptor RXR-alpha (Homo sapiens) (UniProt P19793). Nature of the assay: qHTS assay to identify small molecule agonists of the RXR signaling pathway (AID 1159527; calls by dose curve; also: % is scaled to controls: 0 for no effect and ±100 for the full control effect; nearly all actives have a fitted effect of over 35% in size). An outline of the steps:
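16 hr incubation of compound-treated RXR-alpha-UAS-bla HEK 293T cells (2% charcoal-stripped FBS, 37 C) preceded a 2 hr room-temperature LiveBLAzer FRET substrate step and blue/green fluorescence measurement.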

The nature of assay [15]: qHTS assay to identify small molecule agonists of the RXR signaling pathway - cell viability counter screen (AID 1159529). Also: nearly all actives have a fitted effect of over 50% in size. Also: potency is read from the fitted curve at half-maximal effect. An outline of the steps: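 In this parallel viability measure, GeneBLAzer RXR-alpha HEK 293T cells (2% charcoal-stripped FBS) were given a 5 hr preincubation, treated with compounds 16 hr at 37 C, and read by CellTiter-Glo luminescence.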
A short description of assay [16]: qHTS assay to identify small molecule agonists of the farnesoid-X-receptor (FXR) signaling pathway - cell viability counter screen (AID 743218). Also: nearly all actives have a fitted effect of over 45% in size. Also: potency is read from the fitted curve at half-maximal effect. The procedure, abridged: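 Quantitative HTS counter screen measuring ATP-based viability via CellTiter-Glo luminescence in HEK 293T cells carrying a UAS-driven beta-lactamase reporter, after 16 h compound exposure at 37 C.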

Assay [17] has as its target Vitamin D3 receptor (Homo sapiens) (UniProt P11473). Nature of the assay: qHTS assay to identify small molecule antagonists of the vitamin D receptor (VDR) signaling pathway (AID 743223; active = well fitted inhibition curve with a large enough effect in the signal ratio in the repeat runs, not every such curve was filed as active; the % refers to the signal ratio; also: % is scaled to controls: 0 for no effect and ±100 for the full control effect). The procedure, abridged: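 Reporter line VDR-bla; stimulus 1alpha,25-(OH)2 vitamin D3, 3 nM final; compound co-addition, 16 h 37C/5% CO2; LiveBLAzer B/G substrate 2 h RT; fluorescence intensity.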

The nature of assay [18]: qHTS assay to identify small molecule agonists of the AP-1 signaling pathway (AID 1159526; calls by dose curve; also: % is scaled to controls: 0 for no effect and ±100 for the full control effect).
The target in assay [19] is Bile acid receptor (Homo sapiens) (UniProt Q96RI1). Nature of the assay: qHTS assay to identify small molecule agonists of the farnesoid-X-receptor (FXR) signaling pathway (AID 743220; active = well fitted activation curve with a large enough effect in the signal ratio in the repeat runs, not every such curve was filed as active; the % refers to the signal ratio; also: % is scaled to controls: 0 for no effect and ±100 for the full control effect). An outline of the steps: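 FXR-UAS-bla HEK 293T cells carrying a UAS-driven beta-lactamase reporter were plated for 5 h at 37C/5% CO2, then exposed to DMSO-dissolved Tox21 10K compounds for 16 h at 37C. A LiveBLAzer B/G FRET substrate was loaded for 2 h at room temperature before fluorescence reading.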
Sequence of Bile acid receptor (Homo sapiens) (Q96RI1 whole entry, looked up): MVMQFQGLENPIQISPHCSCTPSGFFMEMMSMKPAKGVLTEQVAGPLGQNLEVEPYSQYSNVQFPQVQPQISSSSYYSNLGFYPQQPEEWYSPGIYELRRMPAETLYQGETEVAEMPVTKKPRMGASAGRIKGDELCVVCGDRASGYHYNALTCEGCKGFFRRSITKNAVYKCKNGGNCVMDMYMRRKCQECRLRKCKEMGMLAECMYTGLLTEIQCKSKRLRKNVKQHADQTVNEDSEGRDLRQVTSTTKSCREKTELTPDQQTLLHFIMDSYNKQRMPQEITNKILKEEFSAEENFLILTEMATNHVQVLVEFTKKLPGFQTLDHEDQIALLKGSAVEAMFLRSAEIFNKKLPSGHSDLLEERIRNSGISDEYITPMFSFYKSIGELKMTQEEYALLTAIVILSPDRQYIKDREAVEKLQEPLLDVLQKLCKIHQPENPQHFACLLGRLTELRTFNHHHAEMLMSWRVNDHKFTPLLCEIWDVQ

Records with an inconclusive call do not appear. A number with no mark means an inactive call. Calls of active or inactive are those of the source. Unless noted, calls follow the shape of the dose curve; as a rule, active = well fitted curve in the direction sought with a large enough effect in the repeat runs; inconclusive = weak or mixed curves; inactive = no such curve, though single readings can be large; an effect the other way counts as inactive or inconclusive.

Sequence of Retinoic acid receptor RXR-alpha (Homo sapiens) (P19793 whole entry, looked up): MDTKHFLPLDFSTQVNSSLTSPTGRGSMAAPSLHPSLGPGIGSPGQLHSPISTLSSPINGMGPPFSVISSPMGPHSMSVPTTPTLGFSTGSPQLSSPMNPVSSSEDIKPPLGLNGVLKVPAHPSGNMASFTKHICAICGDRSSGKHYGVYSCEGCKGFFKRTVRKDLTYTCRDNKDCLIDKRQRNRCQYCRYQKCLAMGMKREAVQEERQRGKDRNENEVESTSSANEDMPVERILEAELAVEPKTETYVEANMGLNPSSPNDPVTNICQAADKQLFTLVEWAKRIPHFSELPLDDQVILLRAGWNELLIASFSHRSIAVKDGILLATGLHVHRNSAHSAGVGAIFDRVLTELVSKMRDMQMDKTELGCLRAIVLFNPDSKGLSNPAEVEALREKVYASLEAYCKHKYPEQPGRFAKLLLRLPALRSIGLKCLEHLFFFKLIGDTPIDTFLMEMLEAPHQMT
Sequence of Vitamin D3 receptor (Homo sapiens) (P11473 whole entry, looked up): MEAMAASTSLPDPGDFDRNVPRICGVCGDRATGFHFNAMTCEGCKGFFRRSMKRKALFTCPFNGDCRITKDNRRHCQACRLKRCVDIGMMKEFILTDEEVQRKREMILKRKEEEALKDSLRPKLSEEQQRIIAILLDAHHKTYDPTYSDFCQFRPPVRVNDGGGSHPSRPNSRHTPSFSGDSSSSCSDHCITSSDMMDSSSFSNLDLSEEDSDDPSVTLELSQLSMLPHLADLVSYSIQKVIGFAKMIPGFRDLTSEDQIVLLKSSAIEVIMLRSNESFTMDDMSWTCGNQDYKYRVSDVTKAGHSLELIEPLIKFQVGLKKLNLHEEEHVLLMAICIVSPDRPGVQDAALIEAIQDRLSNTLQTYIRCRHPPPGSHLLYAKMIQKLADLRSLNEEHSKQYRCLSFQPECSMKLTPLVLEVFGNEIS

On to `CCCCCOc1ccccc1/C(=C\SC)n1ccnc1`, for which the Potency result in assay [1], in [2], in assay [3], in assay [4], in assay [5] and in assay [7] was “inactive” each time. The Potency in [6] was 13.3 µM (active).
`Cc1[nH]cnc1C[C@H]1CCc2c(C)c3ccccc3n2C1=O`: the Potency result in assay [8], in [9], in [10], in [11], in assay [2] and in assay [3] was “inactive” in each case. Further, the Potency result in [4], in [5] and in [7] was “inactive” in each case. Also, in assay [6], the Potency was 23.7 µM (active).
As to `CCCCN(CCCC)C(=O)N(CCCC)CCCC`, the Potency entry in assay [12], in [1], in [8], in assay [9], in assay [10] and in [11] was “inactive” each time. In addition, the Potency entry in [2], in [3], in assay [4], in [13], in assay [6] and in assay [7] was “inactive” throughout. Moreover, the Potency entry in [14] and in assay [15] was “inactive” throughout.
For `CC(NN)c1ccccc1` (stereo not drawn), the Potency result in assay [1], in assay [16], in assay [10], in assay [17], in assay [2] and in assay [3] was “inactive” in each case. Also, the Potency entry in assay [4] is “inactive”. In addition, in assay [13], the activity, negative = cytotoxicity is 0.565% [at 19 µM]. Further, the activity change, negative = inhibition in assay [6] is -0.108% [at 19 µM]. Besides, the viability change, negative = cytotoxic in assay [7] was 4.35% [at 15.8 µM]. In addition, the activation in [18] was -4.49% [at 15.8 µM]; in assay [14] it was -0.0243% [at 15.8 µM]. In assay [15], the activity change, negative = cytotoxicity is -0.339% [at 15.8 µM].
For `COC(=O)c1cc(Cl)ccc1OC`, the Potency result in [12], in assay [1], in assay [8], in assay [10], in assay [11] and in [17] was “inactive” each time. In addition, the Potency result in assay [2], in assay [3], in [4], in [13], in [6] and in assay [7] was “inactive” throughout. The Potency result in assay [18], in assay [14] and in [15] was “inactive” each time.
Take `CCC(Cl)C(Cl)C(Cl)CC(Cl)C(Cl)C(C)Cl` (stereo not drawn): the Potency entry in assay [19], in assay [11], in [17], in assay [4], in [5] and in [7] was “inactive” throughout. Besides, the Potency entry in assay [18] was “inactive”. The Potency in [2] is 38.9 µM (active).
Take `On1ccccc1=S`: the Potency in assay [1] is 0.685 µM (active); in [16] it was 0.385 µM (active); in [2] it was 0.61 µM (active); in assay [4], 0.385 µM (active); in [13] it was 5.39 µM (active); in assay [6], 0.303 µM (active). Moreover, the Potency in assay [7] is 21.7 µM (active); in assay [15] it was 2.43 µM (active).
As to `Nc1ccc(N)c2ccccc12`, the Potency in assay [16] was 43.6 µM (active); in assay [2], 19.5 µM (active); in [4] it was 11 µM (active); in [5], 0.775 µM (active); in assay [7], 54.9 µM (active).
Turning to `CCN(Cc1cccnc1)C(=O)c1cccc(Cl)c1[C@]1(C)C(=O)N(Cc2ccc(OC)cc2OC)c2ccc(Cl)cc21`, the Potency in [1] was 5.13 µM (active); in assay [16] it was 3.63 µM (active); in assay [10] it was 11.5 µM (active); in [11] it was 45.8 µM (active); in assay [6] it was 9.05 µM (active). Moreover, the Potency result in assay [4], in [5] and in [7] was “inactive” each time.

Values taken from PubChem BioAssay (Tox21).
